Values joined by “and” are separate entries in the source; they are usually repeats but may differ in a detail not shown here. Equal values may be shown once. Records with an inconclusive call do not appear. Values without a mark were called inactive. Active and inactive are the calls of the source. The call rests on the fitted dose curve; in most records, active means well fitted inhibition curve with a large enough effect; inconclusive means small, poorly fitted or top-dose-only effect; inactive means flat fitted curve, though single readings scatter.

This test in a line: Secondary Assay for lipid storage modulators: Cytotoxcity for probe SAR round 2. Particulars: Drosophila S3 cells viability, CellTiter-Glo ATP luminescence, 24 h; series mostly up to 46.1 µM; activity change, negative = cytotoxicity: at the top concentration. From the text:
NIH Molecular Libraries Probe Production Centers Network [MLPCN] NIH Chemical Genomics Center [NCGC] MLPCN Grant: 1 R03 MH085686-01 Assay Submitter (PI): Beller, Mathias; Max-Planck-Institut fur Biophysikalische Chemie, Germany. NCGC Assay Overview: Storing lipids as a reservoir for energy or the anabolism of elementary metabolites is a common feature of probably all cells and is conserved from bacteria to humans. The universal cellular lipid storage organelle is the so-called lipid storage droplet (LD). Although ubiquitous, LDs share a simple structure composed of a hydrophobic core that harbors the storage lipids, which is shielded by a droplet-specific phospholipid monolayer to which proteins are attached. The current model of LD biogenesis involves an incorporation of the lipid core into the membrane leaflets of the endoplasmic reticulum (ER) followed by a subsequent budding-like maturation of a LD, which ultimately pinches off. Once released, LD volume can increase by localized lipogenesis or fusion of existing droplet. Storage lipids are re-mobilized enzymatically by lipase activity. Lipase regulation in the adipocyte is heavily studied and involves multiple components including catecholamine signaling, the LD-associated proteins Perilipin and comparative gene identification (CGI-58) and at least two lipases named hormone sensitive lipase (HSL) and adipocyte triglyceride lipase (ATGL). LD regulation outside of the adipocyte is poorly understood and only few components are known. However, there is an urgent need to learn more about ectopic fat depots as mislocalized storage of lipids, for example in the liver or muscle, is an eminent health problem associated with insulin resistance or the metabolic syndrome. We developed a laser-scanning cytometer assay to enable 1,536-well screening and combined the results of the small molecules screen with an RNAi database based on lipid storage. The compound was tested here for cytotoxcity using CellTiter-Glo.
Assay Protocol Summary: Cytotoxcity assay was performed with embryonic Drosophila S3 cells (Bloomington Drosophila Genomics Resource Center [DGRC]). We dispensed 4 uL of cells at 1.25 x 10^6 cells/mL into Greiner solid white 1,536-well plates with a bottle-valve solenoid-based dispenser (Aurora) to obtain 5,000 cells/well. A total of 23 nL of compound solution of different concentrations were transferred to the assay plates using a Kalypsys pin tool equipped with a 1,536-pin array containing 10-nL slotted pins (FP1S10, 0.457-mm diameter, 50.8 mm long; V&P Scientific). One microliter of oleic acid (400 uM) was added, and the plate was lidded with stainless steel rubber gasket lined lids containing pinholes. After 24 hrs of incubation at 24 degrees Celsius and 95% humidity, 4 uL of CellTiter-Glo (Promega) was added to the wells. Luminescence was detected on the Perkin Elmer ViewLux.
(Cellular ATP, detected with luciferase, serves as a proxy for viable cell number.)
With `CC(C)(C)OC(=O)NCCOCCOCCOc1cccc(-n2ncc3c2CCCC3NC(=O)c2ccccn2)c1` (configuration not stated), the Potency is 5.6 µM (active).

Regarding `CCOC(=O)C1CCN(C(=O)C(C)(C)NC(=O)Nc2ccc(N)cc2)CC1`, the “activity change, negative = cytotoxicity” value is -12%.

In the case of `CC(C)(C)OC(=O)NCCOCCOCCOc1ccc(-n2ncc3c2CCCC3NC(=O)c2ccccn2)cc1` (configuration not stated), the Potency is 3.15 µM (active).

On to `CCOC(=O)C1CCN(C(=O)C(C)(C)NC(=O)Nc2ccc3ccccc3c2)CC1`, for which the “activity change, negative = cytotoxicity” value was -17.5%.

Take `CCNC(=O)C1CCN(C(=O)C(C)(C)NC(=O)Nc2ccccc2Cl)CC1`: the “activity change, negative = cytotoxicity” value was -13.9%.

In the case of `CCOC(=O)C1CCN(C(=O)C(C)(C)NC(=O)Nc2ccc(F)c(F)c2)CC1`, the “activity change, negative = cytotoxicity” value was -14.3%.

With `O=C(NC1CCCc2c1cnn2-c1ccc(F)cc1F)c1ccccc1` (configuration not stated), the Potency is 4.99 µM (active).

In the case of `CCOC(=O)C1CCN(C(=O)C(C)(C)NC(=O)Nc2ccc(C#N)cc2)CC1`, the “activity change, negative = cytotoxicity” value is -23.1%.

`CC(C)(NC(=O)Nc1ccccc1Cl)C(=O)N1CCC(C(=O)O)CC1`: the “activity change, negative = cytotoxicity” value is -14.9%.

Regarding `CCOC(=O)C1CCN(C(=O)C(C)(C)NC(=O)Nc2ccc(CN3CCOCC3)cc2)CC1`, the “activity change, negative = cytotoxicity” value was -4.86%.

With `CCOC(=O)C1CCN(C(=O)C(C)(C)NC(=O)Nc2cccc(OC)c2)CC1`, the “activity change, negative = cytotoxicity” value is -15.5%.

Consider `CCOC(=O)C1CCN(C(=O)C(C)(C)NC(=O)Nc2ccc(N(C)C)cc2)CC1`, for which the “activity change, negative = cytotoxicity” value was -8.42%.

With `CCOC(=O)C1CCN(C(=O)C(C)(C)NC(=O)Nc2ccccc2Cl)CC1`, the “activity change, negative = cytotoxicity” value was -19%.

As for `O=C(NC1CCCc2c1cnn2-c1ccc(F)cc1F)c1cccs1` (configuration not stated), the Potency was 5.6 µM (active).

As to `CCOC(=O)C1CCN(C(=O)C(C)(C)NC(=O)Nc2cccc(C(=O)OC)c2)CC1`, the “activity change, negative = cytotoxicity” value is -4.92%.

In the case of `CCOC(=O)C1CCN(C(=O)C(C)(C)NC(=O)Nc2ccc(Cl)cc2Cl)CC1`, the “activity change, negative = cytotoxicity” value is -16.8%.

In the case of `CCOC(=O)C1CCN(C(=O)C(C)(C)NC(=O)Nc2cccc(-c3csc(C)n3)c2)CC1`, the “activity change, negative = cytotoxicity” value was -12.3%.

As to `CCOC(=O)C1CCN(C(=O)C(C)(C)NC(=O)Nc2ccc(OC)c(Cl)c2)CC1`, the “activity change, negative = cytotoxicity” value was -11.8%.

Regarding `CCN(CC)C(=O)C1CCN(C(=O)C(C)(C)NC(=O)Nc2ccccc2Cl)CC1`, the “activity change, negative = cytotoxicity” value was -15.3%.

On to `O=C(N[C@H]1CCCc2c1cnn2-c1ccc(F)cc1F)c1ccccn1`, for which the “activity change, negative = cytotoxicity” value is -19.2%.

With `CCOC(=O)C1CCN(C(=O)C(C)(C)NC(=O)Nc2ccc3c(c2)CCC3)CC1`, the “activity change, negative = cytotoxicity” value was -14.7%.

Turning to `O=C(NC1CCCc2c1cnn2-c1ccc(F)cc1F)c1ccccn1` (configuration not stated), the Potency is 7.05 µM (active) and 11.2 µM (active).
